This note sets out measurements from PubChem BioAssay AID686978 (National Center for Advancing Translational Sciences (NCATS), 2013).

Among all 420,000 compounds or so, about 64,000 (15%) were called active. About 27% were inconclusive and are not listed. Calls come from the whole dose curve; as a rule, active = well fitted inhibition curve with a large enough effect; inconclusive = small, poorly fitted or top-dose-only effect; inactive = flat fitted curve, though single readings scatter. These entries were drawn from the full list. Where a call stands in place of a potency, no number is given.
Potency is the fitted concentration of half-maximal effect.

The nature of this experiment: qHTS for Inhibitors of human tyrosyl-DNA phosphodiesterase 1 (TDP1): qHTS in cells in absence of CPT. Note: nearly all actives have a fitted effect of over 55% in size. As to conditions: DT40 Tdp1-/- hTDP1 cells, no CPT, ATP luminescence, 48 h; activity change, negative = growth inhibition: at 46.2 µM (top of the series). An excerpt: Human tyrosyl-DNA phosphodiesterase 1 (TDP1) is a novel repair gene, and we propose to use it as a new target for anticancer drug development. TDP1 is not an essential protein, but under treatment with topoisomerase I poison (camptothecin: CPT), TDP1 works as a critical factor for cell survival. To directly identify novel TDP1 inhibitors active in a cellular environment, we have knocked-out the Tdp1 gene in chicken DT40 cells (Tdp1-/-) and generated a complemented counterpart cells that contains a stable transfection of the human TDP1 gene (Tdp1-/-;hTDP1 cells). For the primary screen, Tdp1-/-;hTDP1 cells will be exposed to small molecules in the presence or absence of CPT, and their growth kinetics will be evaluated after 48 hours by measuring ATP activity. […] The hit compounds will then be evaluated in the presence or absence of CPT using Tdp1-/- cells. […] In tertiary assays, biochemical gel-based assays will be used to assess whether the hit compounds specifically target TDP1.
To this end, we have screened this cell line against the MLSMR in two primary screens. In one screen we add CPT and in the other we screen in the absence of CPT; this AID represents the screen where CPT was absent.
NIH Chemical Genomics Center [NCGC]
NIH Molecular Libraries Probe Centers Network [MLPCN]
Assay Submitter (PI): Yves Pommier, NCI
DT40-hTDP1 cells without 20 nM Camptothecin (add 20 microL of DMSO in 1 L of cell culture medium) were dispensed at 400 cells/5microL/well in tissue culture treated 1536-well white wall/solid bottom assay plates (Greiner Bio-One North America, NC, U.S.A.) using a Multidrop Combi 8 channel dispenser (Thermo Fisher, Waltham, MA, USA). 23 nL compounds and controls were transferred using the pin tool (Kalypsys, San Diego, CA, USA) to the assay plates. The assay plates were then incubated at 37 masculineC for a minimum 48 hr. Three microL of Cell Titer Glo solution was added to the plates and incubated at RT in dark for 30 min. Luminescence was read using ViewLux (Perkin Elmer) with 1 sec exposure slow speed, high gain and 2x binning.
On the technique in general: Quantitative high-throughput screening tests each substance at several concentrations.
On to `O=C(O)CC/C(=C\c1cc2c(cc1Br)OCO2)c1nc2ccccc2s1`, for which the Potency entry was “inactive”.
With `CC(Nc1ccc([N+](=O)[O-])cc1[N+](=O)[O-])c1ccccc1` (stereo not given), the Potency is 20.6 µM (active).
Take `CSc1ccc(C#N)cc1NC(=O)c1ccc(Cl)cc1`: the Potency result was “inactive”.
As for `NC(=O)C1(Nc2ccc(-c3ccccc3)cc2)CCCC1`, the entry is “inactive”; as for `CN(CC(=O)Nc1ccccc1C(F)(F)F)C(=O)Cc1ccccc1F`, “inactive”.
`CCc1nn(CC(=O)N2CCN(c3cccc(C(F)(F)F)c3)CC2)c(=O)c2cc3occc3n12`: the Potency entry is “inactive”.
Under `COc1cccc(OCCCN2CCCCCC2)c1` stands “inactive”; under `COc1cc(OC)cc(C(=O)NNC(=O)CNC(=O)c2ccc(Br)o2)c1`, “inactive”.
Under `COc1ccccc1CNC(=O)C1CCN(S(=O)(=O)c2ccc3c(c2)OCCO3)CC1` stands “inactive”; under `O=C(CCN1CCN(C/C=C/c2ccccc2)CC1)Nc1cccc(F)c1`, “inactive”; under `Fc1ccc(-c2ccc(NCCN3CCOCC3)nn2)cc1`, “inactive”.
In the case of `Cc1ccc(OCC(=O)OC(C)CN(C)Cc2ccccc2)cc1` (stereo not given), the Potency result is “inactive”.
Under `COC(=O)C1=C(C)NC(=O)/C1=C/c1ccc(CNS(=O)(=O)c2ccc(C)cc2)o1` stands “inactive”; under `O=C(/C=C/c1ccc(F)cc1)Nc1cccc(S(=O)(=O)Nc2cccc(C(F)(F)F)c2)c1`, 8.2 µM (active).
Regarding `C/C(CC(=O)NC(C)c1ccccc1)=N\NC(N)=S` (stereo not given), the Potency result is “inactive”.
As for `CC(C)CN(C(=O)CN1CCN(S(=O)(=O)c2ccccc2)CC1)c1c(N)n(CC(C)C)c(=O)[nH]c1=O`, the Potency result is “inactive”.
As for `CCN(CC)S(=O)(=O)c1ccc(-c2cn3ccc(C)cc3n2)cc1`, the entry is “inactive”; as for `Cc1nc(NC(=O)CCC(=O)O)sc1C(=O)N(C)C`, “inactive”.
As for `CC(=O)c1ccccc1NC(=O)CC1(CC(=O)O)CCCCC1`, the entry is “inactive”; as for `Cc1ccc(OCC(=O)Nc2ccc(Cl)c(-c3nc4ccccc4[nH]3)c2)cc1C`, “inactive”.
Regarding `O=C(CS(=O)(=O)Cc1ccccc1)Nc1cccnc1`, the Potency entry is “inactive”.
As to `COc1ccc(CC(=O)NCc2nnc(SCC(=O)Nc3ncc(C)s3)n2C)cc1`, the Potency was 16.4 µM (active).
As for `Cn1cccc1-c1nc2ccccc2n1C`, the entry is “inactive”; as for `O=C(NCCCO)C(=O)Nc1c2c(nn1-c1ccc(F)cc1)CSC2`, “inactive”; as for `COc1ccc(S(=O)(=O)N2CCC(C(=O)NCCC(=O)NCc3cccc(OC)c3)CC2)cc1`, “inactive”.
On to `Cc1ccc(C)c(OCCC(=O)OCC(=O)c2ccc3c(c2)NC(=O)CO3)c1`, for which the Potency result is “inactive”.
Regarding `Fc1ccc(CSc2nc(NCc3ccccc3)c3ccccc3n2)cc1`, the Potency was 16.4 µM (active).
In the case of `O=C(NCc1cccs1)C1CCN(S(=O)(=O)c2ccc(Cl)cc2)CC1`, the Potency entry is “inactive”.
For the molecule `COC(=O)c1cccc(N(C(=O)CNC(=O)c2cccs2)C(C(=O)NCC2CCCO2)c2ccc(OC)c(OC)c2)c1` (stereo not given), the Potency entry is “inactive”.
In the case of `CCC(=O)Nc1nnc(S(=O)(=O)N2CCCc3ccccc32)s1`, the Potency entry was “inactive”.
On to `COc1cccc(-c2nc(CS(=O)(=O)CC(=O)NCCc3ccc(OC)c(OC)c3)c(C)o2)c1`, for which the Potency entry is “inactive”.
As for `C/C=C/NNC(=O)Cc1ccc(OC)cc1`, the figure is 5.62 µM (active); as for `Cc1ccc(Cl)cc1NC(=O)C1CCN(S(C)(=O)=O)CC1`, “inactive”; as for `CC(=O)C1=C(C)NC(=O)NC1c1ccc2c(c1)OCO2` (stereo not given), “inactive”.
Consider `COc1ccc(C(=O)NC2CC2)cc1OC1CCN(C/C=C/c2ccccc2)CC1`, for which the Potency was 23.1 µM (active).
